Inconclusive results are not listed. Active and inactive are the calls of the source. Unless noted, the call rests on the fitted dose curve; in most records, active means well fitted curve in the direction sought with a large enough effect; inconclusive means small, poorly fitted or top-dose-only effect, or another doubt; inactive means no such curve, though single readings can be large; an effect the other way counts as inactive or inconclusive. Where a SMILES comes first, the peptide text is derived from it. Bridges are numbered along the chain shown (N, C = ends). [ ]: non-standard residue; d: D form. hArg = N=C(N)NCCCC[C@H](N)C(=O)O; Mpa = O=C(O)CCS
Target: Cytochrome P450 2C9 (Homo sapiens) (UniProt P11712)
Sequence (P11712 whole entry, looked up): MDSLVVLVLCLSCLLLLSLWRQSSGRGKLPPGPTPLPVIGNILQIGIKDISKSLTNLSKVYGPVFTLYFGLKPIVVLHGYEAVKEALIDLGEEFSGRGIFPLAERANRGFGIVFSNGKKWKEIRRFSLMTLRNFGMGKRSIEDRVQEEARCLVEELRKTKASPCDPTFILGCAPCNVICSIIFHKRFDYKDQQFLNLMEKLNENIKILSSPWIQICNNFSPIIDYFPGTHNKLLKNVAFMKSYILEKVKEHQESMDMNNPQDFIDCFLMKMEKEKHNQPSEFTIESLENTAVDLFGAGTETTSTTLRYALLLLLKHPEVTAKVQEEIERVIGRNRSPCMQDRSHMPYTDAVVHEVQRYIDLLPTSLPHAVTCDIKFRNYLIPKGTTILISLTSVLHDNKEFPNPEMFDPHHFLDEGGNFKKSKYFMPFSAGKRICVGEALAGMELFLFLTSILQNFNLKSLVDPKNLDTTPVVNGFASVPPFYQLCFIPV
Assay: Cytochrome P450 family 2 subfamily C member 9 (CYP2C9) small molecule antagonists: luciferase biochemical (cell-free) qHTS assay (AID 1645842; active means well fitted curve in the direction sought with a large enough effect in the repeat runs; an effect the other way counts as inactive or inconclusive; further: nearly all actives have a fitted effect of over 55% in size; further: potency means the concentration at half of the fitted maximal effect)
Details: P450-Glo CYP2C9 enzyme assay, luciferin luminescence; series mostly up to 57.4 µM; activity change, negative = inhibition: at the top concentration
How it was run: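 Luminescence, after 20 min with luciferin detection reagent, reflected CYP2C9 turnover during a 1 h NADPH-driven reaction at 37C. Enzyme-substrate mix contained 0.4% bovine serum albumin and was preincubated with compound 10 min at room temperature.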
On the % scale 0 is the no-effect control and ±100 the full control effect.

| Compound | activity change, negative = inhibition | Potency |
| --- | --- | --- |
| C/C=C/C(=O)N(CC)c1ccccc1C | 0.925% (inactive) |  |
| COC(=O)c1cccnc1 | 4.39% (inactive) |  |
| O=C(NCN1CCOCC1)c1cnccn1 | 0.886% (inactive) |  |
| CC(=O)Nc1ccccc1 | 16.9% (inactive) |  |
| COc1ccc2cc(CCC(C)=O)ccc2c1 | -25.4% (inactive) |  |
| CC1(C)S[C@@H]2[C@H](NC(=O)C(C(=O)O)c3ccccc3)C(=O)N2[C@H]1C(=O)O (stereo not given in full) | 5.51% (inactive) |  |
| Nc1c2c(nc3c1CCC3)CCCC2 | 4.77% (inactive) |  |
| O=C(O)Cc1cn(-c2ccccc2)nc1-c1ccc(Cl)cc1 |  | 4.36 µM (active) |
| NC(=O)[C@@H]1CSSCCC(=O)N[C@@H](CCCCN=C(N)N)C(=O)NCC(=O)N[C@@H](CC(=O)O)C(=O)N[C@@H](Cc2c[nH]c3ccccc23)C(=O)N2CCC[C@H]2C(=O)N1 ([Mpa][hArg]GDWPC-NH2; disulfide 1-7) | 15.8% (inactive) |  |
| COc1ccc(-c2cc(=O)c3c(O)cc(O[C@@H]4O[C@H](CO[C@@H]5O[C@@H](C)[C@H](O)[C@@H](O)[C@H]5O)[C@@H](O)[C@H](O)[C@H]4O)cc3o2)cc1O | -14.1% (inactive) |  |
| O=C(O)CCC(=O)O | 14.1% (inactive) |  |
| Cc1c(NC(=O)c2cccnc2)c(=O)n(-c2ccccc2)n1C | 10.9% (inactive) |  |
| O=C(O)c1cc(=O)c2ccccc2o1 | 1.49% (inactive) |  |
| Cc1cc(=O)[nH]c(=S)[nH]1 | -0.177% (inactive) |  |
| COc1ccc(C(=O)N2CCN(CC(=O)N3CCOCC3)CC2)cc1 | 0.536% (inactive) |  |
| NNc1nnc(NN)c2ccccc12 | -19.2% (inactive) |  |
| CC(=O)Nc1ccc(OCCOCCOc2ccc(NC(C)=O)cc2)cc1 |  | 3.47 µM (active) |
| CCc1cccc(CC)c1NC(=O)CN(CC(=O)O)CC(=O)O | 11.1% (inactive) |  |
| Cn1cc(C(=O)[C@@H]2CCc3nc[nH]c3C2)c2ccccc21 | 44.8% (inactive) |  |
| O=C(/C=C/c1ccc(O)c(O)c1)O[C@@H]1C[C@@](OC(=O)/C=C/c2ccc(O)c(O)c2)(C(=O)O)C[C@@H](O)[C@@H]1O | 3.98% (inactive) |  |
| O=C1C(c2[nH]c3ccccc3c2O)=Nc2ccccc21 | 5.68% (inactive) |  |
| O=C(O)c1ccccc1C(=O)Nc1ccc(S(=O)(=O)Nc2nccs2)cc1 | 28.3% (inactive) |  |
| O=C(O)CCCc1ccccc1 | 4.01% (inactive) |  |

Test system: not listed separately
Assay: Primary qHTS for inhibitors of nuclear receptor binding SET domain protein 2 (NSD2) in an isogenic RCH-ACV NSD2 p.E1099K mutant (9B) (AID 1645876); further: nearly all actives have a fitted effect of over 70% in size
Details: RCH-ACV NSD2 E1099K (9B) viability, CellTiter-Glo, 72 h; series mostly up to 44.9 µM; activity change, negative = viability loss: at the top concentration

| Compound | activity change, negative = viability loss | Potency | outcome |
| --- | --- | --- | --- |
| Cc1ccsc1/C=C/C1=NCCCN1C | -4.33% (inactive) |  |  |
| C/C=C/C(=O)N(CC)c1ccccc1C |  | inactive |  |
| CC(=O)N[C@@H](CC(C)C)C(=O)O | 7.55% (inactive) |  |  |
| COC(=O)c1cccnc1 | -1.26% (inactive) |  |  |
| O=C(NCN1CCOCC1)c1cnccn1 | -14.9% (inactive) |  |  |
| CC(=O)Nc1ccccc1 |  |  | inactive |
| COc1ccc2cc(CCC(C)=O)ccc2c1 | -3.09% (inactive) |  |  |
| CN1C(C)(C)CCCC1(C)C | 2.79% (inactive) |  |  |
| CCCCC1(COC(=O)CCC(=O)O)C(=O)N(c2ccccc2)N(c2ccccc2)C1=O | -1.41% (inactive) |  |  |
| CC1(C)S[C@@H]2[C@H](NC(=O)C(C(=O)O)c3ccccc3)C(=O)N2[C@H]1C(=O)O (stereo not given in full) | -8.9% (inactive) |  |  |
| Nc1c2c(nc3c1CCC3)CCCC2 | -4.92% (inactive) |  |  |
| COc1ccc(-c2cc(=O)c3c(O)cc(O[C@@H]4O[C@H](CO[C@@H]5O[C@@H](C)[C@H](O)[C@@H](O)[C@H]5O)[C@@H](O)[C@H](O)[C@H]4O)cc3o2)cc1O |  | inactive |  |
| CC(C)C[C@@H](N)C(=O)O |  | inactive |  |
| O=C(O)c1cc(=O)c2ccccc2o1 | -4.62% (inactive) |  |  |
| Cc1ccc2c(c1)c1c3n2CCNC3CCC1 (stereo not given) | -19.9% (inactive) |  |  |
| COc1ccc(C(=O)N2CCN(CC(=O)N3CCOCC3)CC2)cc1 | 4.26% (inactive) |  |  |
| CC(C)=CCC/C(C)=C/CO | -3.93% (inactive) |  |  |
| Cc1cccc(Nc2ccccc2C(=O)O)c1C | -0.603% (inactive) |  |  |
| CC(=O)Nc1ccc(OCCOCCOc2ccc(NC(C)=O)cc2)cc1 | 4.28% (inactive) |  |  |
| CCc1cccc(CC)c1NC(=O)CN(CC(=O)O)CC(=O)O | 0.376% (inactive) |  |  |
| CC(C)=CCC[C@@](C)(O)[C@H]1CC=C(C)CC1 | -9.3% (inactive) |  |  |
| O=C1C(c2[nH]c3ccccc3c2O)=Nc2ccccc21 | -3.9% (inactive) |  |  |
| O=C(O)c1ccccc1C(=O)Nc1ccc(S(=O)(=O)Nc2nccs2)cc1 | -2.36% (inactive) |  |  |
| O=C(O)CCCc1ccccc1 |  | inactive |  |
| CCCNC(C)(C)COC(=O)c1ccccc1 | -4.68% (inactive) |  |  |
| CN(C/C=C/C#CC(C)(C)C)Cc1cccc2ccccc12 |  |  | inactive |

Test system: not listed separately
Assay: Primary qHTS for inhibitors of nuclear receptor binding SET domain protein 2 (NSD2) in an RCH-ACV wild type WT cells (2C) (AID 1645877); further: nearly all actives have a fitted effect of over 70% in size
Details: RCH-ACV (leukaemia line) NSD2 WT (2C) viability, CellTiter-Glo, 72 h; series mostly up to 44.9 µM; activity change, negative = cell killing: at the top concentration

| Compound | activity change, negative = cell killing | Potency | outcome |
| --- | --- | --- | --- |
| Cc1ccsc1/C=C/C1=NCCCN1C | -18.8% (inactive) |  |  |
| C/C=C/C(=O)N(CC)c1ccccc1C |  | inactive |  |
| CC(=O)N[C@@H](CC(C)C)C(=O)O |  |  | inactive |
| CC(=O)Nc1ccccc1 |  |  | inactive |
| COc1ccc2cc(CCC(C)=O)ccc2c1 | -20.5% (inactive) |  |  |
| CN1C(C)(C)CCCC1(C)C | -6.64% (inactive) |  |  |
| CCCCC1(COC(=O)CCC(=O)O)C(=O)N(c2ccccc2)N(c2ccccc2)C1=O | -10.6% (inactive) |  |  |
| Nc1c2c(nc3c1CCC3)CCCC2 | -7.35% (inactive) |  |  |
| COc1ccc(-c2cc(=O)c3c(O)cc(O[C@@H]4O[C@H](CO[C@@H]5O[C@@H](C)[C@H](O)[C@@H](O)[C@H]5O)[C@@H](O)[C@H](O)[C@H]4O)cc3o2)cc1O |  | inactive |  |
| CC(C)C[C@@H](N)C(=O)O |  | inactive |  |
| O=C(O)c1cc(=O)c2ccccc2o1 | -0.172% (inactive) |  |  |
| COc1ccc(C(=O)N2CCN(CC(=O)N3CCOCC3)CC2)cc1 | 1.58% (inactive) |  |  |
| CC(C)=CCC/C(C)=C/CO | -3.75% (inactive) |  |  |
| Cc1cccc(Nc2ccccc2C(=O)O)c1C | -3.34% (inactive) |  |  |
| CC(=O)Nc1ccc(OCCOCCOc2ccc(NC(C)=O)cc2)cc1 | -21.9% (inactive) |  |  |
| CCc1cccc(CC)c1NC(=O)CN(CC(=O)O)CC(=O)O | -2.26% (inactive) |  |  |
| O=C1C(c2[nH]c3ccccc3c2O)=Nc2ccccc21 | -5.13% (inactive) |  |  |
| O=C(O)c1ccccc1C(=O)Nc1ccc(S(=O)(=O)Nc2nccs2)cc1 | -5.86% (inactive) |  |  |
| O=C(O)CCCc1ccccc1 |  | inactive |  |
| CCCNC(C)(C)COC(=O)c1ccccc1 | -13.5% (inactive) |  |  |
| CN(C/C=C/C#CC(C)(C)C)Cc1cccc2ccccc12 |  |  | inactive |
